According to the supplement of paper PMC10849652:
The full data set covers some 8,800 targets. This sample favours those with a hit. About 0.5% of all pairs of compound and target were hits.

Experiments:
Assay in all cases: log2 fold change, soluble protein after heating vs DMSO (PISA); higher = thermal stabilisation; K562 lysate, 10 uM; active = over 0.2 and 3.5 SD of the protein, either way, in both replicates (recomputed)
[1] = compound: CCCS(=O)(=O)Nc1ccc(F)c(C(=O)c2c[nH]c3ncc(-c4ccc(Cl)cc4)cc23)c1F [vemurafenib]
Method in brief: (§1)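 K562 pellets were dounce-homogenised in PBS pH 7.4 containing 1 mM MgCl2, and the crude extract, at 1 mg/mL protein, was exposed to 10 μM compound for 30 min. Aliquots were heated for 3 min across 48°C-58°C, pooled, brought to 0.5% NP-40 at 4°C and spun at 21,000xg for 90 min, with the supernatant taken as soluble protein. TMTpro 16plex LC-MS/MS with equalised channel sums quantified that protein. Values are log-two fold changes in thermal stability relative to solvent controls, taken from duplicates.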

[2] = compound: CCCS(=O)(=O)Nc1ccc(F)c(C(=O)c2c[nH]c3ncc(Cl)cc23)c1F
Method in brief: as §1

[3] = compound: CCN(CCCOc1ccc2c(Nc3cc(CC(=O)Nc4cccc(F)c4)[nH]n3)ncnc2c1)CCOP(=O)(O)O [barasertib]
Method in brief: as §1

[4] = compound: CC[C@@H]1C(=O)N(C)c2cnc(Nc3ccc(C(=O)NC4CCN(C)CC4)cc3OC)nc2N1C1CCCC1
Method in brief: as §1

[5] = compound: CC[C@@H]1C(=O)N(C)c2cnc(Nc3ccc(C(=O)N[C@H]4CC[C@H](N5CCN(CC6CC6)CC5)CC4)cc3OC)nc2N1C(C)C [volasertib]
Method in brief: as §1

[6] = compound: CCn1c(C(=O)N(C2CC2)C2CC2)cc2c3c(ncn3C)c(Nc3cc(C)n(C)n3)nc21
Method in brief: as §1

[7] = compound: CCn1cc(-c2ccnc3[nH]c(-c4cccc(CN(C)C)c4)cc23)c(-c2ccc(NC(=O)N(C)C)cc2)n1
Method in brief: as §1

[8] = compound: CN1CCC(CNc2ccc3ncc(-c4cccc(OC(F)(F)F)c4)n3n2)CC1
Method in brief: as §1

[9] = compound: CN1CCN(CCOc2cc(OC3CCOCC3)c3c(Nc4c(Cl)ccc5c4OCO5)ncnc3c2)CC1 [saracatinib]
Method in brief: as §1

[10] = compound: CN1CCN(c2nc(C3=C(c4c[nH]c5ccccc45)C(=O)NC3=O)c3ccccc3n2)CC1 [sotrastaurin]
Method in brief: as §1

Measured: log2 fold change

PRKACA (UniProt P17612)
inactive: [1] -0.036 | [2] -0.016 | [3] 0.006 | [4] 0.095 | [5] -0.043 | [6] -0.081 | [7] -0.418 | [8] 0.351 | [9] -0.075 | [10] 0.216

PTPN2 (UniProt P17706)
inactive: [1] 0.027 | [2] -0.017 | [3] 0.051 | [4] -0.028 | [5] 0 | [6] 0.005 | [7] -0.084 | [8] -0.031 | [9] -0.052 | [10] 0.011

PEF1 (UniProt Q9UBV8)
inactive: [1] -0.025 | [2] 0.015 | [3] 0.189 | [4] 0.033 | [5] 0.009 | [6] -0.001 | [7] -0.116 | [8] -0.043 | [9] -0.025 | [10] -0.016

PRPH isoform 2 (UniProt P41219)
inactive: [1] 0.03 | [2] -0.05 | [3] -0.13 | [4] -0.102 | [5] -0.028 | [6] 0.098 | [7] 0.132 | [8] -0.1 | [9] 0.071 | [10] 0.036

PIK3C3 (UniProt Q8NEB9)
inactive: [1] 0.032 | [2] 0.019 | [3] -0.012 | [4] 0.098 | [5] -0.025 | [6] -0.075 | [7] -0.226 | [8] 0.121 | [9] 0.008 | [10] 0.007

PRKRA (UniProt O75569)
inactive: [1] -0.012 | [2] 0.031 | [3] -0.042 | [4] -0.082 | [5] -0.052 | [6] 0.041 | [7] 0 | [8] -0.016 | [9] 0.03 | [10] 0.009

PPP2CA (UniProt P67775)
inactive: [1] 0.061 | [2] -0.008 | [3] -0.012 | [4] 0.032 | [5] -0.012 | [6] 0.02 | [7] 0.13 | [8] 0.049 | [9] 0.039 | [10] -0.047

PDCD6IP (UniProt Q8WUM4)
inactive: [1] -0.003 | [2] 0.015 | [3] 0.083 | [4] -0.061 | [5] 0.006 | [6] 0.013 | [7] -0.073 | [8] -0.035 | [9] -0.068 | [10] -0.139

PRMT8 (UniProt Q9NR22)
inactive: [1] 0.059 | [2] 0.021 | [3] 0.007 | [4] -0.009 | [5] -0.009 | [6] -0.005 | [8] 0.179 | [9] -0.018 | [10] 0.007
active: [7] -0.285

PRRC2A (UniProt P48634)
inactive: [1] -0.006 | [2] 0.008 | [3] -0.013 | [4] 0.107 | [5] 0.012 | [6] 0.013 | [7] 0.05 | [8] 0.008 | [9] 0.049 | [10] -0.014

PYURF (UniProt Q96I23)
inactive: [1] -0.048 | [2] -0.003 | [3] -0.049 | [4] 0.103 | [5] 0.059 | [6] 0.042 | [7] -0.03 | [8] -0.002 | [9] -0.013 | [10] -0.034

PCBP2 isoform 3 (UniProt Q15366)
Chain of UniProt Q15366 (Q15366 whole entry, looked up): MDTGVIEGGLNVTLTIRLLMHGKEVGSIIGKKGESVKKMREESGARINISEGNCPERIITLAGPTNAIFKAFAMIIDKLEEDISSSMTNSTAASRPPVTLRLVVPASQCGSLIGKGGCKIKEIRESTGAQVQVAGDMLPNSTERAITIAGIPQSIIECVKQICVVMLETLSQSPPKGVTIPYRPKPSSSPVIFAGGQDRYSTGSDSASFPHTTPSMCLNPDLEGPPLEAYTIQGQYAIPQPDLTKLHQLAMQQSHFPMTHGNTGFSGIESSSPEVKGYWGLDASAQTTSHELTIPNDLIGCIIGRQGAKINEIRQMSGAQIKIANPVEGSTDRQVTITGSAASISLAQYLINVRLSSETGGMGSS
inactive: [1] -0.059 | [2] -0.004 | [3] -0.006 | [4] -0.021 | [5] -0.003 | [6] 0.057 | [7] -0.022 | [8] -0.002 | [9] -0.017 | [10] -0.006

PRKDC (UniProt P78527)
Chain of UniProt P78527 (P78527 whole entry, looked up): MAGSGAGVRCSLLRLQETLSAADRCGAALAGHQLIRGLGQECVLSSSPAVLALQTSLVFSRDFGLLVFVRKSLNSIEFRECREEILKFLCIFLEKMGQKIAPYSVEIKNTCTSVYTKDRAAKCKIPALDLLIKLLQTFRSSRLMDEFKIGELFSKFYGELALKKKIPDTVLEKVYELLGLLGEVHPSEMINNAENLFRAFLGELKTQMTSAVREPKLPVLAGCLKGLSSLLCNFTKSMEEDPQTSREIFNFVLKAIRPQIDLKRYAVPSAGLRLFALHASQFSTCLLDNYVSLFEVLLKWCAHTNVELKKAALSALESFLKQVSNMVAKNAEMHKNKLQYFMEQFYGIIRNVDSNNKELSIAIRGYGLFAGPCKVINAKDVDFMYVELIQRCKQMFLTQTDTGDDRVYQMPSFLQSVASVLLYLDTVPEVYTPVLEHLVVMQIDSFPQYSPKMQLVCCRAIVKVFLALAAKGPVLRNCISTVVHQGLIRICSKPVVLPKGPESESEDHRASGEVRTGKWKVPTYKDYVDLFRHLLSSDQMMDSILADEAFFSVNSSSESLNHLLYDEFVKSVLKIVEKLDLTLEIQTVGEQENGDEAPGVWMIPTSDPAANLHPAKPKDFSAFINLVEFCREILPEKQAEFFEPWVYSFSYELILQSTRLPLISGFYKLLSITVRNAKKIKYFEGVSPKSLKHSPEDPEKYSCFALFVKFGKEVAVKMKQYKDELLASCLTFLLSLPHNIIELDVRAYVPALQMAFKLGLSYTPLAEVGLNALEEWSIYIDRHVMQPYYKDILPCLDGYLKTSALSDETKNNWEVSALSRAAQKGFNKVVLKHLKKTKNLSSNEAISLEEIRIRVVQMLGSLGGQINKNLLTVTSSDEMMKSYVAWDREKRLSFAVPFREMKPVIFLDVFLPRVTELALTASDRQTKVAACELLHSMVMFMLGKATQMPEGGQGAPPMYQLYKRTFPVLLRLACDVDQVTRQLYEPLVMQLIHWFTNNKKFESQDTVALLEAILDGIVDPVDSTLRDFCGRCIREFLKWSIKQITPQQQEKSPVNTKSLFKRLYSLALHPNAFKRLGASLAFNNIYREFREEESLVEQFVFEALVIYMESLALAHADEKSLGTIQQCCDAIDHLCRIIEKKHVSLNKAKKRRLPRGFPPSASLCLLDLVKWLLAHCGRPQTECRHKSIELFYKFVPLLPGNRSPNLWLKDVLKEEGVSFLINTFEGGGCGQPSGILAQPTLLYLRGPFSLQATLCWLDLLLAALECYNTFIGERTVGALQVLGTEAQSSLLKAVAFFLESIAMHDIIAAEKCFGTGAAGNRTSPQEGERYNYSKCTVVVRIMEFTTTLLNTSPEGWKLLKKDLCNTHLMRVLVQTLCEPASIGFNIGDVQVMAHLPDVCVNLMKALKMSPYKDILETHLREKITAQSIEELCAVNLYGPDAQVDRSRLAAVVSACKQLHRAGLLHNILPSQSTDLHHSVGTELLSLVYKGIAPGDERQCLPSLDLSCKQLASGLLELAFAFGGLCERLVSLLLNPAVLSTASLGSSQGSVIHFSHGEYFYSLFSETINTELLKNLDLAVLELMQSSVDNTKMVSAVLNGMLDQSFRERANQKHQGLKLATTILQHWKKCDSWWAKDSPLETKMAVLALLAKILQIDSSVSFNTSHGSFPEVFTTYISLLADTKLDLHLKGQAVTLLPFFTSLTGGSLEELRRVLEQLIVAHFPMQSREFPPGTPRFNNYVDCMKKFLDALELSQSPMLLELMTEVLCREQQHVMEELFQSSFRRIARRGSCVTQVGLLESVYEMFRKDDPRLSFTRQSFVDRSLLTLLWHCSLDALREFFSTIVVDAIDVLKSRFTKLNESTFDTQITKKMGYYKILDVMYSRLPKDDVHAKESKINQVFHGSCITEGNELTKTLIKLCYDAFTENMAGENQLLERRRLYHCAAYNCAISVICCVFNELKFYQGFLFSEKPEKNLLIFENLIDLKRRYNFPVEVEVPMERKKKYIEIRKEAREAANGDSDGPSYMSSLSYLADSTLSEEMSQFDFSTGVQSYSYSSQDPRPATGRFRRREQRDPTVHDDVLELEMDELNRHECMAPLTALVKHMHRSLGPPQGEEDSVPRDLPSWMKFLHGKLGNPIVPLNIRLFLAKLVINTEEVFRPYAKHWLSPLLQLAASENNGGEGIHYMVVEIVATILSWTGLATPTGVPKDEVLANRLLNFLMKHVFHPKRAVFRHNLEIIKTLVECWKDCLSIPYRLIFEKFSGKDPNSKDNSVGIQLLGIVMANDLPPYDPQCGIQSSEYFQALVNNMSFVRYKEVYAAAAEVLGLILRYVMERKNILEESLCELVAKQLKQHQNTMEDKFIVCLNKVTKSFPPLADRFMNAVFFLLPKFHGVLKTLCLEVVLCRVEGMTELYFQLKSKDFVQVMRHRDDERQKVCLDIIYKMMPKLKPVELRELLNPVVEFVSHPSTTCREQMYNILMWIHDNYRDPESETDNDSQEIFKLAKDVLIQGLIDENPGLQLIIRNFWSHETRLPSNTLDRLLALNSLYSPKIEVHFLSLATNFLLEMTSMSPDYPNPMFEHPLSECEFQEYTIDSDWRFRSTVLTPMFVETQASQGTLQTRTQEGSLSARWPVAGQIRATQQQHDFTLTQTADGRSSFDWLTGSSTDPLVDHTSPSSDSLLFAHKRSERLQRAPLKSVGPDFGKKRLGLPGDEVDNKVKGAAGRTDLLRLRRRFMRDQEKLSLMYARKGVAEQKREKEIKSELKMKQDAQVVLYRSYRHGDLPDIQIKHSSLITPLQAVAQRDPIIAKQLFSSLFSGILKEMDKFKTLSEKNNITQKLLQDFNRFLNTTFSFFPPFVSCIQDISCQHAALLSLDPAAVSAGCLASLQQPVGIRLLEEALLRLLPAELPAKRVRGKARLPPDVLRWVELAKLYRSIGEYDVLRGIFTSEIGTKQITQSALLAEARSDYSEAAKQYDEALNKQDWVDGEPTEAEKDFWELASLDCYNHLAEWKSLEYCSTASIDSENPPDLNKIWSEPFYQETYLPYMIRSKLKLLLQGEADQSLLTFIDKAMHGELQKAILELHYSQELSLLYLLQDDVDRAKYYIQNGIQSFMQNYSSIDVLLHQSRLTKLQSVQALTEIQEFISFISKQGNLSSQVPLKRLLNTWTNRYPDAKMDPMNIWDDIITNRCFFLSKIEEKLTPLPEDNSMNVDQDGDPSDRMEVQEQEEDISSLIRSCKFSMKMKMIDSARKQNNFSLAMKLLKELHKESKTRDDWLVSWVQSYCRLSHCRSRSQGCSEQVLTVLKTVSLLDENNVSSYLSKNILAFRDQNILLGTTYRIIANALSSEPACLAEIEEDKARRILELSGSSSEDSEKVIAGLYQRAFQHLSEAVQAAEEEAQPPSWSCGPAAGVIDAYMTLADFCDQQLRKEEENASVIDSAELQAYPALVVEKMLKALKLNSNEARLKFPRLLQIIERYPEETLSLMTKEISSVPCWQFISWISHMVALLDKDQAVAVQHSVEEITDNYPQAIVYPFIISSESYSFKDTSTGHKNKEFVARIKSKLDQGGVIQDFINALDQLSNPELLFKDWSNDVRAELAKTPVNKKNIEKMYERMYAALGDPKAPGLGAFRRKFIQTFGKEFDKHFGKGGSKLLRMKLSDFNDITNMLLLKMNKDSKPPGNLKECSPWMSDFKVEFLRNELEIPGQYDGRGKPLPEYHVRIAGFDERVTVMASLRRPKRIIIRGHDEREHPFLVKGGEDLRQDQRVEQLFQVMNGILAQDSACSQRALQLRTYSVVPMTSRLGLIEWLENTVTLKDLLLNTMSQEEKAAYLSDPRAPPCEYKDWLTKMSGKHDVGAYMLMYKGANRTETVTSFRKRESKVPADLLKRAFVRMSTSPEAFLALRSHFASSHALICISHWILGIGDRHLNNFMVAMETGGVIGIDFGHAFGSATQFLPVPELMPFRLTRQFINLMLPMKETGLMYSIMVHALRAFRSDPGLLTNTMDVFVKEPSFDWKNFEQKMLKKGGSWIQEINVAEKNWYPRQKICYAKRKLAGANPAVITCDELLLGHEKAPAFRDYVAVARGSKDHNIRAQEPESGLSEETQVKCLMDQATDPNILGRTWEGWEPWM
inactive: [1] 0.132 | [2] 0.014 | [3] -0.009 | [4] -0.058 | [5] -0.062 | [6] 0.063 | [7] -0.12 | [8] 0.097 | [9] -0.007 | [10] 0.048

PGRMC1 (UniProt O00264)
Chain of UniProt O00264 (O00264 whole entry, looked up): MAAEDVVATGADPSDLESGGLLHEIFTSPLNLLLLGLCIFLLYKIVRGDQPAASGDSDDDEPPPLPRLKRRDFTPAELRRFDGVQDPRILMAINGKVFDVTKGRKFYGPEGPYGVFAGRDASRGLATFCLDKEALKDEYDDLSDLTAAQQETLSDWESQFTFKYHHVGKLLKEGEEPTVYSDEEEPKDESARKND
inactive: [1] -0.009 | [2] -0.043 | [3] 0.019 | [4] 0.015 | [5] 0.008 | [6] 0.021 | [7] -0.045 | [8] 0.071 | [9] -0.017 | [10] -0.003

PFN1 (UniProt P07737)
inactive: [1] -0.01 | [2] -0.01 | [3] 0.012 | [4] 0.02 | [5] 0.015 | [6] 0.02 | [7] -0.02 | [8] 0.028 | [9] -0.004 | [10] -0.005

PIK3CB (UniProt P42338)
inactive: [1] -0.079 | [2] 0.001 | [3] 0.011 | [4] 0.314 | [5] -0.025 | [6] -0.07 | [7] -0.02 | [8] 0.427 | [9] -0.03 | [10] 0.158

PRPF38A (UniProt Q8NAV1)
inactive: [1] -0.021 | [2] -0.011 | [3] -0.037 | [4] -0.029 | [5] -0.031 | [6] -0.055 | [8] 0.046 | [9] 0.004 | [10] 0.191
active: [7] -0.465

PPOX (UniProt P50336)
inactive: [1] 0.058 | [2] 0.02 | [3] -0.093 | [4] -0.036 | [5] -0.007 | [6] -0.096 | [7] -0.075 | [8] -0.018 | [9] -0.044 | [10] -0.021

PIP4K2A (UniProt P48426)
Chain of UniProt P48426 (P48426 whole entry, looked up): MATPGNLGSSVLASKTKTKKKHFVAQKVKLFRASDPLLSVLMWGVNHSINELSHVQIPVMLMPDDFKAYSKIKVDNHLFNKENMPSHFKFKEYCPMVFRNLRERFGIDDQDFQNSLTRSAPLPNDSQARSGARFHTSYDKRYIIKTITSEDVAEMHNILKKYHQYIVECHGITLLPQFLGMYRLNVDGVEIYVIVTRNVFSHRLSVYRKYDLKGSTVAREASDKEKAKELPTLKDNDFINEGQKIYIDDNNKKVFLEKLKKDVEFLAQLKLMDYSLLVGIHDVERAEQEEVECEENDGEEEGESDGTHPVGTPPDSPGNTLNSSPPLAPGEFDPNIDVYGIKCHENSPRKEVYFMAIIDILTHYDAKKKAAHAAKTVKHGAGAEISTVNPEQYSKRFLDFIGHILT
active: [4] 0.31
inactive: [1] 0 | [2] -0.009 | [3] -0.051 | [5] 0.087 | [6] 0.073 | [7] -0.035 | [8] 0.155 | [9] 0.036 | [10] 0.02

PRKAR2A (UniProt P13861)
active: [8] -0.26
inactive: [1] -0.01 | [2] 0.033 | [3] 0.055 | [4] 0.011 | [5] -0.013 | [6] 0.009 | [7] 0.065 | [9] -0.012 | [10] -0.154

PCBP2 isoform 8 (UniProt Q15366)
inactive: [1] 0.078 | [2] 0.051 | [3] 0.016 | [4] 0.001 | [5] -0.05 | [6] -0.152 | [7] 0.054 | [8] -0.003 | [9] -0.018 | [10] -0.045

PHGDH (UniProt O43175)
inactive: [1] -0.005 | [2] -0.001 | [3] -0.049 | [4] 0.02 | [5] -0.025 | [6] 0.016 | [7] 0.098 | [8] -0.051 | [9] -0.012 | [10] -0.027

PTGS1 isoform 6 (UniProt P23219)
inactive: [1] 0.058 | [2] 0.076 | [3] 0.039 | [4] 0.005 | [5] -0.022 | [6] -0.012 | [8] 0.134 | [9] -0.033 | [10] 0.065
active: [7] -0.279

PPP1R8 (UniProt Q12972)
active: [7] -0.28
inactive: [1] 0.049 | [2] -0.011 | [3] -0.032 | [4] 0.08 | [5] -0.007 | [6] -0.031 | [8] 0.176 | [9] -0.038 | [10] 0.015

PRKCSH (UniProt P14314)
inactive: [1] 0.01 | [2] -0.009 | [3] -0.009 | [4] 0.007 | [5] 0.04 | [6] 0.025 | [7] 0.007 | [8] -0.003 | [9] 0.011 | [10] 0.018

PTK2 (UniProt Q05397)
inactive: [1] 0.017 | [2] -0.091 | [3] -0.015 | [4] 0.352 | [5] 0.145 | [6] 0.044 | [7] -0.001 | [8] 0.056 | [9] -0.023 | [10] 0.039

PXMP4 (UniProt Q9Y6I8)
inactive: [1] 0.343 | [2] 0.114 | [3] 0.04 | [4] -0.035 | [5] -0.039 | [6] 0.064 | [7] -0.246 | [8] 0.006 | [9] 0.036 | [10] 0.025

PKN1 isoform 2 (UniProt Q16512)
inactive: [1] 0.013 | [2] 0.049 | [3] -0.006 | [4] 0.013 | [5] -0.009 | [6] 0.024 | [7] -0.055 | [9] 0.002 | [10] -0.143
active: [8] -0.483

PRKCA (UniProt P17252)
inactive: [1] 0.019 | [2] -0.016 | [3] 0.051 | [4] -0.186 | [5] -0.054 | [6] 0.004 | [7] 0.101 | [8] -0.207 | [9] -0.046
active: [10] 0.924

PIK3R1 (UniProt P27986)
inactive: [1] 0.011 | [2] -0.01 | [3] -0.005 | [4] 0.172 | [5] 0.016 | [6] 0.023 | [7] -0.037 | [9] 0.025 | [10] 0.056
active: [8] 0.365
